The record followed here is PubChem BioAssay (NCI).

Among the test systems are NCI-H23 lung; NCI-H226 lung; NCI-H322M lung; HOP-62 NSCLC; NCI-H460 lung; HOP-92 NSCLC; NCI-H522 lung; A549/ATCC NSCLC; 786-0 renal; COLO 205 colon; DU-145 prostate; K-562 leukemia; MALME-3M melanoma; MDA-MB-231 breast; RXF 393 renal; SF-268 CNS; SF-295 CNS; SF-539 CNS; UACC-257 melanoma; M14 melanoma.
Holding throughout (assay): NCI-60 one-dose screen, 48 h (100 = growth as untreated, 0 = no growth, -100 = all killed)
What all share (details): 10 µM unless noted

Several values for one entry are separate records, joined by “and”; a condition that tells them apart may be missing. Identical values can stand only once. About 83,000 compounds went through this panel and 20% of them were active in at least one assay; those are over-represented in the sample as a whole.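 Values shown are percent growth following 48 h exposure of cells in 96-well plates to a single concentration of compound; below 10 was considered active.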 Activity calls are given as the source filed them.

In the case of `Cc1cc2nc(C(Cl)Cl)nc(-c3ccc(Cl)cc3)n2n1`, the growth in the test with NCI-H23 lung is -19.9% (active); in the test on NCI-H226 lung, 67% (inactive); with NCI-H322M lung it was -32.5% (active); in the test on HOP-62 NSCLC, -8.28% (active); in the test with NCI-H460 lung, -49.4% (active); in the test on HOP-92 NSCLC, 16.1% (inactive). Further, the growth in the test on NCI-H522 lung was 3.6% (active); in the test on A549/ATCC NSCLC, 0.301% (active); in the test with 786-0 renal, 45% (inactive); with COLO 205 colon, -37.2% (active); with DU-145 prostate, -3.35% (active); with K-562 leukemia it was 12.2% (inactive). The growth in the test on MALME-3M melanoma is -16.5% (active); in the test on MDA-MB-231 breast, -2.03% (active); with RXF 393 renal it was -74.4% (active); in the test on SF-268 CNS, 7.03% (active); in the test with SF-295 CNS, 2.71% (active); in the test with SF-539 CNS, 3.16% (active). In addition, the growth in the test on UACC-257 melanoma was 30.9% (inactive); in the test with M14 melanoma, -20.3% (active).

On to `COc1ccc(/C=C(\C#N)c2cc3ccccc3[nH]2)cc1`, for which the growth with NCI-H23 lung was 33.2% (inactive); in the test with NCI-H226 lung, 88% (inactive); in the test on NCI-H322M lung, 49.9% (inactive); in the test on HOP-62 NSCLC, 33.2% (inactive); with NCI-H460 lung, 12.7% (inactive); in the test on HOP-92 NSCLC, 44% (inactive). In addition, the growth with NCI-H522 lung is 6.84% (active); with A549/ATCC NSCLC, 37.5% (inactive); in the test with 786-0 renal, 42.1% (inactive); in the test with COLO 205 colon, 9.11% (active); with DU-145 prostate, 31.1% (inactive); in the test with K-562 leukemia it was 11.4% (inactive). In addition, the growth is 52% (inactive) in the test with MALME-3M melanoma; 51.9% (inactive) in the test on MDA-MB-231 breast; 48% (inactive) in the test on RXF 393 renal; 39.1% (inactive) with SF-268 CNS; 35.7% (inactive) with SF-295 CNS; 21.3% (inactive) in the test with SF-539 CNS. Moreover, the growth in the test on UACC-257 melanoma is 52.2% (inactive); in the test on M14 melanoma, 1.53% (active).

Turning to `C[C@@H]1O[C@@H](O[C@H]2[C@@H](OC(=O)[C@]34CCC(C)(C)C[C@H]3C3=CC[C@@H]5[C@@]6(C)C[C@H](O)[C@H](O[C@@H]7O[C@H](CO)[C@@H](O)[C@H](O)[C@H]7O)[C@@](C)(CO)[C@@H]6CC[C@@]5(C)[C@]3(C)C[C@H]4O)OC[C@@H](O)[C@@H]2O)[C@H](O)[C@H](O[C@@H]2OC[C@@H](O)[C@H](O[C@@H]3OC[C@](O)(CO)[C@H]3O[C@@H]3OC[C@@H](O)[C@H](O)[C@H]3O)[C@H]2O)[C@H]1O[C@@H]1OC[C@](O)(CO)[C@H]1O`, the growth in the test with NCI-H23 lung was 48.7% (inactive); in the test on NCI-H226 lung, 99.2% (inactive); in the test with NCI-H322M lung it was 56.4% (inactive); in the test on HOP-62 NSCLC it was 74% (inactive); with NCI-H460 lung, 110% (inactive); in the test on HOP-92 NSCLC, 103% (inactive). Besides, the growth in the test on NCI-H522 lung is 29.8% (inactive); with A549/ATCC NSCLC it was 50.2% (inactive); with 786-0 renal it was 46.9% (inactive); in the test on COLO 205 colon, 2.01% (active); with DU-145 prostate, 78.5% (inactive); in the test with K-562 leukemia, 58.2% (inactive). In addition, the growth in the test on MALME-3M melanoma was 89.9% (inactive); in the test on MDA-MB-231 breast, 74.1% (inactive); with RXF 393 renal it was 70.7% (inactive); in the test on SF-268 CNS, 85.7% (inactive); in the test with SF-295 CNS it was 62.3% (inactive); with SF-539 CNS, 85.5% (inactive). The growth with UACC-257 melanoma is 56.2% (inactive); in the test with M14 melanoma, 75.9% (inactive).

`COc1cc(/C=C/C(=O)c2ccc(NC(=O)CSc3nnc(-c4cc(-c5ccccc5)nc5ccccc45)n3-c3ccccc3)cc2)cc(OC)c1OC`: the growth is 86.8% (inactive) in the test on NCI-H23 lung; 85.4% (inactive) in the test on NCI-H226 lung; 91.7% (inactive) in the test with NCI-H322M lung; 93.7% (inactive) in the test on HOP-62 NSCLC; 90.4% (inactive) with NCI-H460 lung; 88.6% (inactive) in the test with HOP-92 NSCLC. Moreover, the growth is 70.7% (inactive) in the test with NCI-H522 lung; 85.8% (inactive) in the test on A549/ATCC NSCLC; 94.7% (inactive) in the test on 786-0 renal; 86.4% (inactive) in the test with COLO 205 colon; 83.7% (inactive) in the test on DU-145 prostate; 49.7% (inactive) in the test with K-562 leukemia. The growth is 94.6% (inactive) with MALME-3M melanoma; 64.2% (inactive) in the test with MDA-MB-231 breast; 94.1% (inactive) in the test with RXF 393 renal; 90.8% (inactive) in the test with SF-268 CNS; 96.6% (inactive) in the test with SF-295 CNS; 88.3% (inactive) with SF-539 CNS. Moreover, the growth in the test on UACC-257 melanoma is 109% (inactive); in the test with M14 melanoma, 94.5% (inactive).

For the compound `O=C(CCl)N(O)c1ccc(/C=C/c2ccccc2)cc1`, the growth in the test with NCI-H23 lung is 70.7% (inactive) and 74.2% (inactive); with NCI-H226 lung it was 56.9% (inactive); in the test on NCI-H322M lung it was 99.5% (inactive) and 91.5% (inactive); in the test with HOP-62 NSCLC it was 96.5% (inactive); with NCI-H460 lung, 85.4% (inactive) and 73% (inactive); with HOP-92 NSCLC, 81.8% (inactive). The growth in the test on NCI-H522 lung was 61.5% (inactive) and 30.4% (inactive); in the test with A549/ATCC NSCLC it was 90.3% (inactive) and 65% (inactive); in the test on 786-0 renal, 84% (inactive) and 78.3% (inactive); with COLO 205 colon, 92.9% (inactive) and 83.1% (inactive); in the test with DU-145 prostate, 90.3% (inactive) and 86.6% (inactive); with K-562 leukemia it was 64% (inactive) and 46.1% (inactive). Moreover, the growth is 95.3% (inactive) and 84.2% (inactive) with MALME-3M melanoma; 82.1% (inactive) and 66.5% (inactive) with MDA-MB-231 breast; 99.9% (inactive) and 71.3% (inactive) with RXF 393 renal; 84.7% (inactive) and 72.8% (inactive) with SF-268 CNS; 95.5% (inactive) and 80.9% (inactive) in the test with SF-295 CNS; 94.3% (inactive) and 93.4% (inactive) with SF-539 CNS. For the same compound, the growth was 103% (inactive) in the test on UACC-257 melanoma; 75% (inactive) and 71.8% (inactive) with M14 melanoma.
